The nature of assay [1]: optical density shifts of acrAB sulA E. coli – strain DRC41, OD650, 48 h, E. coli filamentation inducer project, primary screen (AID 1152).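 Also: E. coli MC1000 strain DRC41 lacking acrAB efflux pump and sulA.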 Particulars: higher = more signal, called active from +8 up or from −8 down.
Assay [2] in a line: probe aLefty1 binding on compound microarray – biochemical, small-molecule microarray, 635/667 nm fluorescence, primary screen (AID 1153).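 Also: score merges spot fluorescence with signal-to-noise ratio from the scanned slide images.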 To be noted: higher = more signal.
The nature of assay [3]: plasmodial surface anion channel blockers, osmotic lysis – cell-based, P. falciparum Indochina, OD700, 1 h, primary screen (AID 1154). Particulars: P. falciparum Indochina infected RBC osmotic lysis, higher = more signal, called active from +8 up or from −8 down.
The nature of assay [4]: plasmodial surface anion channel blockers, osmotic lysis – cell-based, P. falciparum Indochina, OD700, 2 h, primary screen (AID 1155).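 Also: lysis reports solute entry through the parasite surface anion channel PSAC.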 To be noted: P. falciparum Indochina infected erythrocytes, higher = more signal, called active from +8 up or from −8 down.
A short description of assay [5]: changes in parasitized red cell lysis, either direction – P. falciparum Indochina, OD700, 3 h, PSAC antagonist project, primary screen (AID 1156). Particulars: P. falciparum-infected erythrocytes, osmotic lysis, higher = more signal, called active from +8 up or from −8 down.
A short description of assay [6]: plasmodial surface anion channel blockers, osmotic lysis – cell-based, P. falciparum Indochina, OD700, 18 h, primary screen (AID 1157). Particulars: P. falciparum Indochina infected erythrocytes, osmotic lysis OD700, 18 h; higher = more signal, called active from +8 up or from −8 down.
Assay [7] can be described thus: S6 kinase pathway phospho-S6 level changes – cell-based, A549, cytoblot, luminescence, serum-stimulated, primary screen (AID 1158).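 Also: serum-stimulated A549 lung adenocarcinoma cells; signal is phosphorylated S6 detected by cytoblot immunostaining with HRP secondary.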 To be noted: 5 h, higher = more signal.
Assay [8] addresses NADPH oxidase 2 (Homo sapiens) (UniProt P04839). As to the kind of experiment: compounds shifting NOX2 Amplex Red fluorescence – cell-based, HEK293-NOX2, PMA-stimulated, NOX inhibitor project, primary screen (AID 1159). Also: test concentration not given here. To be noted: 45 min, higher = more signal, called active from +8 up or from −8 down.
Assay [9] has as its target NADPH oxidase 4 (Homo sapiens) (UniProt Q9NPH5). As to the kind of experiment: compounds shifting NOX4 Amplex Red fluorescence – cell-based, HEK293-NOX4, tetracycline-induced, NOX inhibitor project, primary screen (AID 1160). To be noted: HEK293-NOX4, Amplex Red H2O2 fluorescence, 45 min; higher = more signal, called active from +8 up or from −8 down.
The target in assay [10] is NADPH oxidase 5 (Homo sapiens) (UniProt Q96PH1). Put plainly: compounds shifting NOX5 Amplex Red fluorescence – cell-based, HEK293-NOX5, NOX inhibitor project, primary screen (AID 1161). Particulars: HEK293-NOX5, ionomycin, 45 min, higher = more signal.
NADPH oxidase 5 (Homo sapiens), sequence (Q96PH1 whole entry, looked up): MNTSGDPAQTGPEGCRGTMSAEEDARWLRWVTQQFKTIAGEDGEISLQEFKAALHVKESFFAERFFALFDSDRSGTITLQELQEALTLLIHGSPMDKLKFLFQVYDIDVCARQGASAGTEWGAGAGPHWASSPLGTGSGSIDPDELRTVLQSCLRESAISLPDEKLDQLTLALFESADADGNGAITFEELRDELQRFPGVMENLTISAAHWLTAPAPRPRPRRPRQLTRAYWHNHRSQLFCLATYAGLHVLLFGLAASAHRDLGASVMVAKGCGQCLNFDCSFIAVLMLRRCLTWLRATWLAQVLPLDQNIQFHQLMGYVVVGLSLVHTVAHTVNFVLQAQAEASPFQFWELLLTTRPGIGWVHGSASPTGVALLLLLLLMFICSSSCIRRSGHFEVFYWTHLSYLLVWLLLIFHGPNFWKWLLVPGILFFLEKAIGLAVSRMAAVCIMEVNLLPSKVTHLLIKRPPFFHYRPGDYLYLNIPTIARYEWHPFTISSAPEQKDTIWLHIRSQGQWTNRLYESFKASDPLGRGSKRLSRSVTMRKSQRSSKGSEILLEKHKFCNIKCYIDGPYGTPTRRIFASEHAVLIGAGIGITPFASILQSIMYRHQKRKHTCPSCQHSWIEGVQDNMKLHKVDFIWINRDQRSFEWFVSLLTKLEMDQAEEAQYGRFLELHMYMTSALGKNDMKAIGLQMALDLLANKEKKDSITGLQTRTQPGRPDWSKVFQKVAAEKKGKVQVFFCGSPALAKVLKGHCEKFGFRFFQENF

Activity calls are given as the source filed them.

NADPH oxidase 4 (Homo sapiens), sequence (Q9NPH5 whole entry, looked up): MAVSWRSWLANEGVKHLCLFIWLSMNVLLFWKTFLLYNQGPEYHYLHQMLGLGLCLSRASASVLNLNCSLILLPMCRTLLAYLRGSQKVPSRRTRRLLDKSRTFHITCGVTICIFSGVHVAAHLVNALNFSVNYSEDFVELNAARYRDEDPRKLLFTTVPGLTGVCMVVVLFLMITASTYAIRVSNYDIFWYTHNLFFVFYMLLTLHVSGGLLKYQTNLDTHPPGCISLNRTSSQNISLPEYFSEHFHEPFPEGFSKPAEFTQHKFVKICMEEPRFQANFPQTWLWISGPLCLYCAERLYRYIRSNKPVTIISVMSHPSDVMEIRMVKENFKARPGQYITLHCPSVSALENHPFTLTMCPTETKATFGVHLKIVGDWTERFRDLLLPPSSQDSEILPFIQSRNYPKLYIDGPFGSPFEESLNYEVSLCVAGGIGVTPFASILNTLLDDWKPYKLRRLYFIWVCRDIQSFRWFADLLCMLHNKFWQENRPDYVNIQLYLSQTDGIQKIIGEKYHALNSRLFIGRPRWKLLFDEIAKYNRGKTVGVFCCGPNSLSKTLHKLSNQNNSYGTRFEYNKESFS
NADPH oxidase 2 (Homo sapiens), sequence (P04839 whole entry, looked up): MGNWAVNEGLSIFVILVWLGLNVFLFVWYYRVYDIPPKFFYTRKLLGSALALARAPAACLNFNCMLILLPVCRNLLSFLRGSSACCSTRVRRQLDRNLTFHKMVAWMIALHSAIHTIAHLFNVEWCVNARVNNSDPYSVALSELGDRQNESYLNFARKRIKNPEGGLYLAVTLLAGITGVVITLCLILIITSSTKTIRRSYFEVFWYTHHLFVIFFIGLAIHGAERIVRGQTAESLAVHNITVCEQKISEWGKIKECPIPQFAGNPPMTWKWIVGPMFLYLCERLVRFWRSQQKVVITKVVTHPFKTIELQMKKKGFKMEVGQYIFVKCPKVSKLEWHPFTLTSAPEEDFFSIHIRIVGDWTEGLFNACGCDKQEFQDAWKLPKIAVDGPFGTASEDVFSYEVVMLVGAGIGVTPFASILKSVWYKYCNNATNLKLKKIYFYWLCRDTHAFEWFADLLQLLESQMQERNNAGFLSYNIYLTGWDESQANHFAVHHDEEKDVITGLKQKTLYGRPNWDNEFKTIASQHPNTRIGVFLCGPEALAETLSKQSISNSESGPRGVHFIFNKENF

In the case of `CC(C)(C)OC(=O)CC[C@@]1(C(=O)O)N=C(c2ccc(OCCCO)cc2)O[C@@H]1c1ccccc1N=[N+]=[N-]`, the z-score in assay [1] is 0.592 (inactive); in assay [3] it was 31.5 (active); in [4] it was 28.4 (active); in assay [5], 1.79 (inactive); in [6] it was 7.51 (inactive); in assay [7], -0.342. Further, the z-score in assay [8] is -0.0442 (inactive); in assay [9], 1.69 (inactive); in assay [10] it was 0.907. In addition, the composite z-score in [2] was 0.266.

In the case of `CN(C)C(=O)[C@@]1(CCC(=O)OC(C)(C)C)N=C(c2ccc(OCCCO)cc2)O[C@H]1c1ccccc1`, the z-score in assay [1] is -0.249 (inactive); in assay [3], 15.9 (active); in [4], 1 (inactive); in [5], 1.34 (inactive); in [6], -0.976 (inactive); in assay [7], 0.837. For the same compound, the z-score in assay [8] is -2.81 (inactive); in assay [9], -0.618 (inactive); in assay [10], -0.698. For the same compound, the composite z-score in assay [2] stood at 0.986.

As to `CC(=O)C1=CCC(c2ccccc2)N(S(=O)(=O)c2ccc(C)cc2)C1` (stereo not given), the z-score was -1.12 (inactive) in assay [1]; 2.75 (inactive) in assay [3]; 1.5 (inactive) in assay [4]; 1.4 (inactive) in [5]; 1.07 (inactive) in assay [6]; -0.26 in assay [7]. For the same compound, the z-score is -0.179 (inactive) in assay [8], -1.4 (inactive) in assay [9] and 0.0221 in assay [10]. Besides, in assay [2], the composite z-score is 0.157.

Turning to `CCOC(=O)C1=CCC(c2ccc([N+](=O)[O-])cc2)N(S(=O)(=O)c2ccc(C)cc2)C1` (stereo not given), the z-score in assay [1] was -0.65 (inactive); in assay [3] it was 5.2 (inactive); in assay [4] it was 1.91 (inactive); in [5] it was -0.364 (inactive); in [6], 0.781 (inactive); in [7] it was -0.864. For the same compound, the z-score in assay [8] was 1.07 (inactive); in assay [9], 0.135 (inactive); in assay [10], 0.739. The compound further returned a composite z-score in assay [2] of 0.0839.

On to `O=C1C[C@@](C(=O)NC2CC2)(c2ccc([N+](=O)[O-])cc2)[C@@H](c2ccc(CO)cc2)N1CC12CC3CC(CC(C3)C1)C2`, for which the z-score in assay [1] is 0.904 (inactive); in assay [3], 2.28 (inactive); in [4], -0.135 (inactive); in assay [5] it was 0.678 (inactive); in assay [6], -0.83 (inactive); in assay [7] it was 0.392. For the same compound, the results for the z-score in assay [8], in [9] and in assay [10] were 0.987 (inactive), -2.19 (inactive) and -2.35, respectively. For the same compound, in [2], the composite z-score is 0.0861.

On to `O=C(NCc1ccccc1)[C@]1(CCS(=O)(=O)c2ccccc2)N=C(c2ccc(OCCCO)cc2)O[C@@H]1c1ccccc1`, for which the z-score in assay [1] is 0.673 (inactive); in [3], 24 (active); in assay [4], 6.86 (inactive); in [5], 1.85 (inactive); in [6], 1.45 (inactive); in [7], -0.402. The figures for the z-score in assay [8], in assay [9] and in assay [10] were 0.0459 (inactive), 0.902 (inactive) and 0.242, respectively. The composite z-score in assay [2] is -0.345.

Take `C=CC[C@@]1(C(=O)N2CCOCC2)N=C(c2ccc(OCCCO)cc2)O[C@@H]1c1ccccc1N=[N+]=[N-]`: the z-score in assay [1] was 0.483 (inactive); in assay [3] it was 35.1 (active); in [4], 28.1 (active); in assay [5] it was 3.17 (inactive); in [6] it was 7.41 (inactive); in assay [7], 1.92. The z-score in [8] was -2.14 (inactive); in assay [9] it was -0.164 (inactive); in assay [10] it was -2.02. For the same compound, the composite z-score in [2] turned out to be 0.571.

`CC(C)C[C@@H]1NC(=O)[C@H]2C[C@@H](C(=O)NCCCCCCNC(=O)CS)[C@@H](c3cccc(OCCO)c3)N2C1=O`: the z-score in assay [1] is 1.03 (inactive); in assay [3], 3.77 (inactive); in assay [4], 0.194 (inactive); in assay [5], 2.83 (inactive); in assay [6] it was -0.042 (inactive); in [7], -0.0016. Moreover, the z-score in assay [8] is 1.14 (inactive); in assay [9], 0.665 (inactive); in [10], -0.112. Moreover, in assay [2], the composite z-score is -0.0523.

For the compound `CCCCCCCCCCC(O)C1C=CC2C(=O)N(Cc3ccccc3)C(=O)C2N1n1cnnc1` (stereo not given), the z-score is -1.55 (inactive) in assay [1]; 1.32 (inactive) in assay [3]; -0.595 (inactive) in assay [4]; 1.6 (inactive) in [5]; -2.48 (inactive) in assay [6]; 1.19 in [7]. The z-score in [8] was -2.6 (inactive); in [9] it was -1.1 (inactive); in [10], -4.63. In addition, in [2], the composite z-score worked out at 0.918.

As to `C=CCOC(=O)[C@@H]1[C@H]2C(=O)O[C@H](c3ccccc3)[C@H](c3ccccc3)N2[C@H](c2ccc(OCCOC(=O)[C@@H]3C[C@@H]4C(=O)N[C@@H](Cc5ccccc5)C(=O)N4[C@@H]3c3cccc(OCCO)c3)cc2)[C@@]12C(=O)Nc1ccc(I)cc12`, the z-score is 0.264 (inactive) in [1]; 9.36 (active) in [3]; 2.8 (inactive) in [4]; 2.09 (inactive) in assay [5]; 1.31 (inactive) in assay [6]; -0.479 in [7]. Besides, the z-score was 1.03 (inactive) in [8], -1.02 (inactive) in [9] and 0.727 in assay [10]. The composite z-score in assay [2] worked out at 0.706.

Take `O=c1cccc(C=Cc2ccccc2)o1`: the z-score is 0.465 (inactive) in [1]; 2.92 (inactive) in assay [3]; 0.88 (inactive) in [4]; 0.488 (inactive) in assay [5]; 0.931 (inactive) in [6]; -0.39 in assay [7]. In addition, the z-score in [8] is 0.165 (inactive); in assay [9], -0.562 (inactive); in assay [10], -0.0341. In [2], the composite z-score was -0.29.

As to `N[C@@H](Cc1ccccc1)Cn1cc(-c2ccccc2)nn1`, the z-score is -2.54 (inactive) in assay [1]; 5.12 (inactive) in assay [3]; 0.745 (inactive) in [4]; 0.0287 (inactive) in assay [5]; 0.53 (inactive) in assay [6]; -0.209 in assay [7]. For the same compound, the z-score in assay [8] was 0.659 (inactive); in assay [9], 0.45 (inactive); in [10] it was 0.448. Moreover, the composite z-score in [2] was found to be 0.271.

As for `COC(=O)[C@@]1(Cc2ccc(OC)cc2)[C@H]2c3cc(C(=O)N4CCCC4)n(Cc4ccccn4)c3C[C@H]2CN1C(=O)c1ccccc1`, the z-score was -0.824 (inactive) in [1]; 3.64 (inactive) in assay [3]; 0.537 (inactive) in assay [4]; 1.1 (inactive) in assay [5]; 0.814 (inactive) in assay [6]; -0.569 in assay [7]. In addition, the z-score in assay [8] was 0.29 (inactive); in assay [9], -1 (inactive); in assay [10] it was -3.2. In assay [2], this compound gave a composite z-score of 0.595.

Values taken from PubChem BioAssay.
